Pf growth 96h: Primary qHTS for delayed death inhibitors of the malarial parasite plastid, 96 hour incubation; P. falciparum luciferase reporter growth, 96 h; Potency, µM (series often up to 28.7 µM), inactives show at the top dose activity change, negative = inhibition, hits mostly inhibitors; 320,000 tested, 6.9% active; AID 504834, 2011; note: % is set by controls: 0 for no effect and ±100 for the full control effect
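Readout is luminescence from an integrated firefly luciferase in P. falciparum. Red cells, 2% hematocrit and 0.05% parasitemia final, were cultured with compound through two parasite generations (96 hours) at 37 C, 5% CO2.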
SARS PLP yeast: qHTS of Yeast-based Assay for SARS-CoV PLP. S. cerevisiae expressing SARS-CoV PLpro, growth rescue. Potency, µM (highest dose often 32.9 µM), inactives show at the top dose activity, positive = growth rescue, hits mostly activators. 330,000 tested, 0.19% active. AID 485353, 2010; calls by dose curve; note: 0% is about no effect; nearly all actives have a fitted effect of over 55% in size
RE007 growth inh: qHTS Assay for Inhibitors of the HIV-1 protein Vpr; S. pombe RE007 Vpr strain, BacTiter-Glo ATP luminescence, 24 h; Potency, µM (series often up to 92.2 µM), without a hit: top-dose activity change, negative = less growth, hits mostly inhibitors; 360,000 tested, 0.21% active; active = well fitted falling curve with a large enough effect; inconclusive = small, poorly fitted or top-dose-only effect; inactive = no such curve, though single readings can be large or run the other way; note: % is set by controls: 0 for no effect and ±100 for the full control effect; nearly all actives have a fitted effect of over 50% in size
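Fission yeast RE007 carrying one integrated HIV-1 vpr copy, seeded at OD 0.01 in PMG+AL medium with 23 nL pinned compound. Grown 24 h at 30 degrees; viability read by BacTiter-Glo luminescence after 5 min.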
NS1 inh: qHTS Assay for Inhibitors of Influenza NS1 Protein Function; Potency, µM (doses to about 46.1 µM), inactives show at the highest dose activity, positive = more growth; 270,000 tested, 0.4% active; AID 2326, 2010; calls by dose curve; note: actives are rising curves; nearly all actives have a fitted effect of over 50% in size
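Recovery from NS1-induced slow growth read by OD600 in budding yeast switched to galactose assay medium (pH 6.0, -URA) at 1:100 dilution. Compound 23 nl per well; the matching strain lacking NS1 serves as control.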
Pf growth 48h: Primary qHTS for delayed death inhibitors of the malarial parasite plastid, 48 hour incubation | P. falciparum luciferase growth in erythrocytes, 48 h | Potency, µM (series often up to 28.7 µM), inactives show top-dose activity change, negative = inhibition, most hits filed as inhibitors | 310,000 tested, 5.9% active | AID 504832, 2011; note: % is set by controls: 0 for no effect and ±100 for the full control effect
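In quantitative HTS format, infected erythrocytes bearing luciferase-reporter parasites were treated for a single generation at 37 C. Luminescence after adding detection reagent served as the growth measure.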
* marks the source's active call; other numbers are inactive results; ? = inconclusive; nt = no result given; [ ] = remark or other dose. An excerpt weighted towards active compounds, which were near 9.5% of everything screened. Unless noted, calls come from the whole dose curve; as a rule, active = well fitted inhibition curve with a large enough effect; inconclusive = small, poorly fitted or top-dose-only effect, or another doubt; inactive = no such curve, though single readings can be large or run the other way. Potency is the fitted concentration of half-maximal effect.

SMILES	Pf growth 96h	SARS PLP yeast	RE007 growth inh	NS1 inh	Pf growth 48h
CN(C)c1ccc(N/C=C/C(=O)c2ccccc2)cc1	nt	-6.6%	-14.2%	-13.7%	-37.6%
Clc1ccc(-c2nc3ncccn3c2Nc2ccc3c(c2)OCO3)cc1	4.15µM*	8.5%	12.4%	?	4.15µM*
Cc1cc(C)c(-c2csc(NC(=O)C3=COCCO3)n2)cc1C	14.6%	0.3%	12.6µM*	nt	39.1%
COc1ccccc1-n1cnc2c(c1=O)c1nc3ccccc3nc1n2-c1ccc(C)c(C)c1	10.4µM*	-30.8%	7.2%	16.6%	?
O=c1cc(O)c2sc(Nc3ccc(Cl)c(F)c3)nc2[nH]1	5.86µM*	0.5%	-13.4%	13.1%	1.65µM*
CC1(C)SC2C(C(=O)O)N=C(Cc3ccccc3)N2C1C(=O)O (configuration not stated)	nt	nt	14.5%	nt	nt
O=C(NC1CCCCC1)c1ccc(N2CCOCC2)c([N+](=O)[O-])c1	?	-1.2%	1.6%	-3.9%	-1.6%
CCOC(=O)N1CCN(C(=O)COC(=O)c2oc3ccc(OC)cc3c2C)CC1	18.6%	3.8%	-2.1%	0.5%	-2.6%
CN(c1ccc(C(=O)O)cc1)S(=O)(=O)c1ccccc1	9.28µM*	2.1%	15.2%	-2.5%	27.1%
COCCN(Cc1nc(C2(c3ccc(C)cc3)CCCC2)no1)C(C)C	13.1µM*	0.7%	14.3%	-10.0%	?
COc1ccc(C2Nc3ccccc3C(=O)N2Cc2ccco2)cc1CN1C(=O)c2ccccc2C1=O (configuration not stated)	?	2.0%	15.1%	21.5%	13.1µM*
CCOC(=O)c1ccc2c(c1)n(CC)c(/C=C/N(C)c1ccccc1)[n+]2CC	-0.7%	-5.8%	6.8%	1.2%	1.17µM*
C=CCn1c(Cc2ccccc2)n[nH]c1=S	143.2%	0.8%	10.3%	6.5%	23.0%
Cc1cc(C)c2c(CN3CCCCC3)cc(=O)oc2c1	4.4%	1.3%	-11.7%	4.0%	17.3%
COC(=O)N/N=C/c1ccc(-c2cc(Cl)cc(Cl)c2)o1	?	-49.7%	-24.9%	11.9%	?
CC(=O)NCCNc1nc2cc(-c3ccsc3)sc2c(=O)n1C	nt	nt	4.8%	nt	nt
CC(C)C(O)(C(C)C)C(C)C	nt	nt	nt	-0.3%	nt
Cc1sc2nc3c(C(=O)N4CCCC4)cc(C(=O)c4ccccc4O)cn3c(=O)c2c1C	?	-0.4%	1.6%	4.9%	13.1µM*
CCC(=O)Nc1sc2c(c1C#N)CCC2	?	0.1%	-9.3%	nt	21.9%
Cc1cccc(CN(C)C[C@H]2OCc3cnnn3CCCC(=O)N([C@@H](C)CO)C[C@@H]2C)c1	nt	nt	6.6%	nt	nt
Cc1c(C)[n+](=O)c(C)c(C)n1[O-]	nt	nt	1.4%	nt	nt
Fc1ccc(-n2c(-c3cccs3)nc3nc4ccccc4nc32)cc1	?	22.3%	-15.3%	-7.2%	-9.3%
CS(=O)(=O)/C(C#N)=C/c1cccn1S(=O)(=O)c1ccccc1	?	-1.2%	3.1%	4.2%	7.4%
CCc1cc(C(=O)NCC(c2ccco2)N2CCCCC2)sc1C (configuration not stated)	5.86µM*	-0.8%	-9.1%	nt	9.28µM*
Cc1cccc(N=C2Sc3nc4c(C)c(C)ccc4cc3CN2CCN2CCOCC2)c1	7.38µM*	-9.4%	5.0%	16.9%	11.7µM*
SMILES	Pf growth 96h	SARS PLP yeast	RE007 growth inh	NS1 inh	Pf growth 48h
CCOC(=O)c1sc(NC(=O)OC)c(C(=O)OC)c1C	35.0%	0.8%	-14.5%	nt	-0.1%
CSCCC(NC(=O)COc1ccccc1)C(=O)NCCOc1ccccc1 (configuration not stated)	-21.6%	6.6%	-7.9%	nt	0.4%
COc1ccc(/C=C/CN2CCC(C(=O)NC(c3ccc(F)cc3)c3ccc4ccccc4n3)CC2)cc1 (configuration not stated)	nt	nt	0.8%[18.4 µM]	nt	nt
CCCc1ccc(-c2ccc(-c3noc(-c4ccncc4)n3)cc2)nc1	10.4µM*	6.6%	6.4%	13.9%	0.0%
C[C@H](NC(=O)c1ccccc1)C(=O)Nc1nc(-c2ccccn2)cs1	-10.5%	-1.0%	1.2%	nt	?
CCc1ccc2oc(-c3cc(N)ccc3O)nc2c1	?	11.7%	?	?	-14.5%
COc1ccc2c(c1)C(C)=CC(C)(C)N2S(=O)(=O)c1ccc(Br)cc1	-11.5%	-4.2%	-2.6%	-4.0%	9.28µM*
Cc1onc(-c2c(Cl)cccc2Cl)c1C(=O)N=C(N)N1CC(C)OC(C)C1 (configuration not stated)	11.7µM*	0.4%	5.8%	-2.9%	3.29µM*
Cc1ccc(C(=O)NCCCN2CCOCC2)c(C)c1	-22.1%	-1.5%	8.5%	5.0%	19.4%
COc1ccc(CN(CCC(c2ccc(F)cc2)C2CCOC(C)(C)C2)C(=O)c2ccco2)cc1 (configuration not stated)	?	-14.9%	7.9%	-34.2%	9.28µM*
CCC(C)(C)NC(=O)C(c1ccc(OC)cc1)N(Cc1cccs1)C(=O)CCC(=O)Nc1cc(C)on1 (configuration not stated)	3.4%	7.2%	8.7%	-6.6%	10.4µM*
CN(CC1CCOCC1)C(=O)CC1C(=O)NCCN1C/C=C/c1ccccc1 (configuration not stated)	4.65µM*	1.0%	-8.1%	-0.2%	5.8%
CCC(C)C(=O)Nc1c2c(nc3c1CCC3)CCCC2 (configuration not stated)	nt	0.3%	8.1%	6.8%	6.8%
Cc1c(C(=O)N2CCN(S(=O)(=O)c3ccccc3F)CC2)oc2c(Cl)cccc12	11.7µM*	-5.2%	10.7%	nt	10.4µM*
O=[N+]([O-])c1cc([N+](=O)[O-])c2nonc2c1Nc1ccccc1O	2.33µM*	-8.8%	-16.2%	-49.2%	?
N#Cc1ccccc1COc1cccc2c1CCCC2O (configuration not stated)	18.7%	-0.3%	4.9%	-4.0%	30.3%
CCOC(=O)c1nc2cc3n(c(C)c-2c1C)C(C)C(C)=C3C (configuration not stated)	2.33µM*	1.2%	-6.9%	18.1%	7.38µM*
CCCCN1CCc2c([nH]c3ccccc23)C1=O	-6.1%	-0.6%	-5.1%	-15.8%	84.0%
